Measurements taken from PubChem BioAssay (Tox21).
Results filed as inconclusive are left out. Activity calls are given as the source filed them. Calls come from the whole dose curve; as a rule, active = well fitted cell-killing curve with a large enough effect in the repeat runs; inconclusive = weak or mixed curves, or effect the other way; inactive = flat fitted curve, though single readings scatter.
% is set by controls: 0 for no effect and ±100 for the full control effect; potency is the fitted concentration of half-maximal effect.

Test: qHTS RealTime-Glo MT Cell Viability Assay in HEK293 cells - 16 hour (AID 1224872); note: nearly all actives have a fitted effect of over 50% in size; for activity change, negative = cytotoxicity: top concentration of the series differs between compounds
Settings: RealTime-Glo luminescence; series mostly up to 76.8 µM; activity change, negative = cytotoxicity: at the top concentration
Excerpt: National Center for Advancing Translational Sciences [NCATS]
NIH Chemical Genomics Center [NCGC]
U.S. Environmental Protection Agency [EPA]
National Institutes of Environmental Health Sciences [NIEHS]
National Toxicology Program [NTP]
U.S. Food and Drug Administration [FDA]
Measure of cell viability is critical in the cell-base assay. Analysis of cell viability is necessary for the characterization of cell responses to cytotoxic drugs and environmental stress. A RealTime-Glo MT Cell Viability Assay to monitor cell viability in real time of continues cell culture during 40 hours of compound treatment was used to screen Tox21 10K library compounds in Hek293 cells. The RealTime-Glo MT Cell Viability Assay is a nonlytic, homogeneous, bioluminescent method to measure cell viability in real time using a simple, plate-based method. The assay involves adding NanoLuc luciferase and a cell-permeant prosubstrate to cells in culture. Viable cells reduce the proprietary prosubstrate to generate a substrate for NanoLuc luciferase. This substrate diffuses from cells into the surrounding culture medium, where it is rapidly used by the NanoLuc Enzyme to produce a luminescent signal. The signal correlates with the number of viable cells, making the assay well suited for cytotoxicity studies.
Tox21 Assay Protocol Summary:
The mixture of Hek293 cell suspension and reagents were dispensed at 600cells/6 ul/well in 1536-well tissue culture treated black solid bottom plates using a Multidrop dispenser. After the assay plates were incubated at a 37 C/5% CO2 incubator for 5 hours, 23 nL of compounds dissolved in DMSO, positive and negative controls was transferred to the assay plate by a pintool work station. The plates were incubated at 37 C for 40 hours. The luminescence intensity were measured at 0h, 8h, 16h, 24h, 32h and 40h time points using ViewLux plate reader during compound treatment.
In the case of `Cc1nc2ccccc2s1`, the “activity change, negative = cytotoxicity” value is reported as -1.59% (inactive). In the case of `Oc1ccc(Nc2ccccc2)cc1`, the Potency is reported as 19.5 µM (active). In the case of `CC1C2CC(CC2C2CCCC(O)C2)C1(C)C` (stereo not given), the “activity change, negative = cytotoxicity” value is reported as -26.9% (inactive). With `CCCCN(CCCC)CCCOC(=O)c1ccc(N)cc1` the “activity change, negative = cytotoxicity” value was -21.6% [at 35.3 µM] (inactive). For `CNC(=O)N(c1ccccc1)c1ccccc1`, the “activity change, negative = cytotoxicity” value was 3.39% (inactive). With `CCCCCCCCCOC(C)=O` the “activity change, negative = cytotoxicity” value was -0.188% (inactive). With `COc1ccc([C@@H]2Sc3ccccc3NC(=O)[C@@H]2O)cc1` the “activity change, negative = cytotoxicity” value was -14.4% [at 35.3 µM] (inactive). For `CCCCCCCCCCCCCCC[C@H](O)[C@@H](N)CO`, the Potency was 21.3 µM (active). In the case of `CN(C)CCOC1=Cc2ccccc2Sc2ccc(Cl)cc21`, the “activity change, negative = cytotoxicity” value is reported as -10.9% [at 35.3 µM] (inactive). With `O=C(C(=O)c1ccccc1)c1ccccc1` the “activity change, negative = cytotoxicity” value was 16.3% (inactive). For `OC/C(Br)=C(\Br)CO`, the “activity change, negative = cytotoxicity” value was -2.2% (inactive). In the case of `COC(=O)c1cc(S(N)(=O)=O)ccc1OC`, the “activity change, negative = cytotoxicity” value is reported as 3.53% [at 35.3 µM] (inactive). With `O=C(OCCOCCO)c1ccccc1Nc1cccc(C(F)(F)F)c1` the “activity change, negative = cytotoxicity” value was -22.5% [at 35.3 µM] (inactive). For `CCCOCCOCCO`, the “activity change, negative = cytotoxicity” value was -0.283% (inactive). For `N#C[C@@H]1C[C@@H]2C[C@@H]2N1C(=O)[C@@H](N)C12CC3CC(CC(O)(C3)C1)C2`, the “activity change, negative = cytotoxicity” value was 11.8% [at 35.3 µM] (inactive). With `CCC(=O)Oc1ccc(/C(CC)=C(\CC)c2ccc(OC(=O)CC)cc2)cc1` the Potency was 24.5 µM (active). For `O=C(O)C(Cc1cc(I)c(O)c(I)c1)c1ccccc1` (stereo not given), the “activity change, negative = cytotoxicity” value was -2.51% [at 35.3 µM] (inactive). For `CC[C@@H]([C@H](C)O)n1ncn(-c2ccc(N3CCN(c4ccc(OC[C@@H]5CO[C@@](Cn6cncn6)(c6ccc(F)cc6F)C5)cc4)CC3)cc2)c1=O`, the Potency was 5.35 µM (active). In the case of `C=CCNc1nc(NCC=C)nc(N2CCN(C(c3ccc(F)cc3)c3ccc(F)cc3)CC2)n1`, the “activity change, negative = cytotoxicity” value is reported as -9.27% [at 35.3 µM] (inactive). For `CNCCCC1c2ccccc2C=Cc2ccccc21`, the “activity change, negative = cytotoxicity” value was -25.3% [at 35.3 µM] (inactive). In the case of `CC(C)(C)C(=O)C(Oc1ccc(Cl)cc1)n1ccnc1` (stereo not given), the “activity change, negative = cytotoxicity” value is reported as -18.5% [at 35.3 µM] (inactive). For `Cc1ccc(/C=N/n2c(-c3ccccc3)csc2=S)cc1`, the “activity change, negative = cytotoxicity” value was -0.665% [at 35.3 µM] (inactive). For `CCCCCCOC(=O)CCCCCCCC(=O)OCCCCCC`, the “activity change, negative = cytotoxicity” value was 4.22% (inactive). In the case of `CC(C)(C)C(=O)O`, the “activity change, negative = cytotoxicity” value is reported as 4.52% (inactive). With `CN1C(=O)CC(C)(c2ccccc2)C1=O` (stereo not given) the “activity change, negative = cytotoxicity” value was -6.6% [at 35.3 µM] (inactive). In the case of `CC1=C(/C=C/C(C)=C\C=C\C(C)=C\C(=O)O)C(C)(C)CCC1`, the “activity change, negative = cytotoxicity” value is reported as -10.1% (inactive). With `O=C(O)c1ccccc1NCCc1ccccc1` the “activity change, negative = cytotoxicity” value was -1.13% [at 35.3 µM] (inactive). For `C=CC(=O)NCOCC(C)C`, the “activity change, negative = cytotoxicity” value was -9.41% (inactive). For `CC1(C)O[C@@H]2C[C@H]3[C@@H]4CCC5=CC(=O)C=C[C@]5(C)[C@H]4[C@@H](O)C[C@]3(C)[C@]2(C(=O)CO)O1`, the “activity change, negative = cytotoxicity” value was -0.873% [at 35.3 µM] (inactive). In the case of `Nc1c(I)cc(I)c(C(=O)N(CCC(=O)O)c2ccccc2)c1I`, the “activity change, negative = cytotoxicity” value is reported as -0.499% [at 35.3 µM] (inactive). In the case of `C=C(C)C(=O)OCCOC(=O)CC(C)=O`, the “activity change, negative = cytotoxicity” value is reported as 2.26% (inactive). With `C[Si]1(C)O[Si](C)(C)O[Si](C)(C)O1` the “activity change, negative = cytotoxicity” value was 1.77% (inactive). With `O=C(O)c1ccc(CO)o1` the “activity change, negative = cytotoxicity” value was -1.14% (inactive). For `C=CCOC(=O)/C=C\C(=O)OCC=C`, the “activity change, negative = cytotoxicity” value was 23.5% (inactive). With `Cn1c(=O)c2c(ncn2CC(=O)O)n(C)c1=O` the “activity change, negative = cytotoxicity” value was 1.05% [at 35.3 µM] (inactive). In the case of `CC(=O)Oc1ccc(C(=C2CCCCC2)c2ccc(OC(C)=O)cc2)cc1`, the “activity change, negative = cytotoxicity” value is reported as 1.79% [at 35.3 µM] (inactive). In the case of `CCOC(=N)CC(=O)OCC`, the “activity change, negative = cytotoxicity” value is reported as -2.89% (inactive). For `CCCCC(CC)COC(=O)COc1ccc(Cl)cc1C` (stereo not given), the “activity change, negative = cytotoxicity” value was 23.6% (inactive). For `O=C(CCCCCCC(=O)Nc1ccccc1)NO`, the Potency was 2.68 µM (active). With `CCOC(=O)c1ccccc1C` the “activity change, negative = cytotoxicity” value was 8.85% (inactive).
